In the library only some 4.5% were active in any assay of this set; here they are far more common.
GRIN3A LBD mod: binders of NR3A ligand-binding domain, primary screen, biophysical, differential scanning fluorimetry, uHTS | NR3A LBD differential scanning fluorimetry, Tm shift; 0% = protein alone, 100% = glycine-bound protein | 2.5% of 340,000 active | Glutamate receptor ionotropic, NMDA 3A (GRIN3A) ligand-binding domain | Tm shift relative to glycine control, % at 25 µM;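 active = melting temperature shift of at least 10% of the positive control shift, at one fixed dose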
Rpn11 block: Rpn11 (PSMD14) deubiquitinase inhibitors, primary screen, biochemical, fluorescence polarization, uHTS; AID 588493, 2011; inhibition, % at 20 µM; 0.59% of 360,000 active; human 26S proteasome, Ub4-pepOG fluorescence polarization; 20S core pre-blocked with epoxomicin;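 active = inhibition at 20 µM, scaled to each plate's controls, above about 33%, limit read from the data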
Target sequence (O00487 whole entry, looked up): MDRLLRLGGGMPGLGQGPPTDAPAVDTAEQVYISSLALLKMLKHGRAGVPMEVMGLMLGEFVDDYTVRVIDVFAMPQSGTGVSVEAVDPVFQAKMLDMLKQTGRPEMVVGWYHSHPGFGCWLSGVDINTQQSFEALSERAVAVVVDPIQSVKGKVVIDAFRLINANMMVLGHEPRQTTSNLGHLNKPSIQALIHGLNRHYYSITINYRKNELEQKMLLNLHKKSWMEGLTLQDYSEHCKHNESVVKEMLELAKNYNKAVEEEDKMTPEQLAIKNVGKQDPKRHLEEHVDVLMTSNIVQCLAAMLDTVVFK
ZTA DNA inh: counter-screen for EBNA-1 inhibitors: inhibitors of Epstein-Barr virus ZTA; P03206; ZTA-DNA binding, fluorescence polarization; inhibition, % at 11 µM; 0.15% of 320,000 active; AID 2234; in the data active = inhibition above about 33%
TPT1 inh: Candida albicans TPT1 enzyme inhibitors, primary screen, biochemical, fluorescence polarization; tRNA 2'-phosphotransferase TPT1 (Candida albicans SC5314); inhibition, % at 5 µM; 0.81% of 300,000 active; recombinant caTPT1, FP RNA substrate dephosphorylation;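 active = inhibition above the mean of all tested compounds plus 3 SD, set per screening campaign, cut at about 24% in these data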
dFosB act: activators of delta FosB homodimer, primary screen, biochemical, fluorescence polarization, TAMRA-CDK5 oligo, single point; activation, % at 25 µM; AID 493131, 2011; Protein FosB (Mus musculus), P13346; 0.99% of 340,000 active; purified delta FosB; percent of positive-control signal above neutral wells;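 active = mean activation above about 17%, with every replicate also reaching it, limit read from the data, passing the limit was not always enough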
EBNA-1 inhibitor: EBNA-1 DNA-binding inhibitors, primary screen, biochemical, fluorescence polarization. inhibition, % at 14.8 µM. 0.34% of 300,000 active; in the data active = inhibition above about 28%
caTPT1 confirm: Candida albicans TPT1 inhibitors, confirmation, biochemical, fluorescence polarization, triplicate; 74% of 2,400 active; AID 2149, 2009; recombinant caTPT1, RNase T1 coupled; inhibition, % at 5 µM; shares compounds with TPT1 inh;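 active = inhibition above the primary screen limit, the mean inhibition of all tested compounds plus 3 SD, cut at about 25% in these data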
RNase T1 counter: RNase T1 inhibitors, counter-screen for TPT1 inhibitor project, biochemical, fluorescence polarization. shares compounds with TPT1 inh. RNase T1 cleavage, 1536-well. inhibition, % at 5 µM. 83% of 2,400 active;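 active = inhibition above the solvent-only control well mean plus 3 SD, limit set per screening run, cut at about 23% in these data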;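 also: inhibitors block cleavage so intact labeled substrate keeps polarization high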
Target sequence (P00651 whole entry, looked up): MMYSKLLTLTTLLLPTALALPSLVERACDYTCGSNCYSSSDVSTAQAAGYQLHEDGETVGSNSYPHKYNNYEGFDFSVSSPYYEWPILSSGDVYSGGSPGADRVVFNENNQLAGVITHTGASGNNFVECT
Numbers stand for hits; n = inactive; x = no result given; + = active, no number.

SMILES | GRIN3A LBD mod | Rpn11 block | ZTA DNA inh | TPT1 inh | dFosB act | EBNA-1 inhibitor | caTPT1 confirm | RNase T1 counter
Cc1c(N=C2N=C(NC(=O)c3cccs3)c3ccccc32)c(=O)n(-c2ccccc2)n1C | n | x | n | 85 | n | n | 113 | 113
Cc1coc2c(C)c3oc(=O)c(CCC(=O)N[C@@H](C)C(=O)N[C@@H](Cc4ccccc4)C(=O)O)c(C)c3cc12 | n | n | n | n | n | n | x | x
COc1ccc(CNc2nc3ccccc3s2)cc1OC | n | n | n | n | n | n | x | x
COc1ccc(N=C2S/C(=C\c3ccc(N4CCOCC4)o3)C(=O)N2CCc2c[nH]c3ccccc23)cc1 | x | x | n | 131 | n | n | 141 | 136
C[n+]1cc(C(=O)N2CCCCC2)ccc1/C=C/c1c[nH]c2ccccc12 | n | x | n | 132 | n | n | 109 | 109
COc1ccc(OC)c(S(=O)(=O)N2CCCC(C(=O)NCc3cccnc3)C2)c1 (stereo unspecified) | n | n | n | n | n | n | x | x
Cc1cc(C)cc(C(=O)NC(CC(N)=O)c2ccc(NC3CCCCCCC3)c([N+](=O)[O-])c2)c1 (stereo unspecified) | n | n | n | n | n | n | x | x
CN(C)CCCN(C(=O)c1ccc(Br)s1)c1nc2cc3c(cc2s1)OCCO3 | n | n | n | 31 | 24 | n | 28 | 30
CC1(C)CC(NC(=O)c2ccccc2F)CC(C)(C)N1 | n | n | n | n | n | n | x | x
COc1ccc(/C=N/Nc2ccc([N+](=O)[O-])cc2S(=O)(=O)N2CCN(C)CC2)cc1 | n | x | n | 71 | n | n | 105 | 118
COc1ccccc1/C=C/C=C1\Oc2c(ccc(O)c2CN(C)C)C1=O | n | x | n | 32 | n | n | 33 | 45
Cc1noc(/C=C/N(C)C)c1S(=O)(=O)N1CCN(c2ccccc2)CC1 | n | n | n | n | n | n | x | x
CC1(C(=O)NS(=O)(=O)c2cccs2)CCN1C(=O)C1(c2ccc(Cl)cc2)CC1 (stereo unspecified) | x | n | x | x | x | x | x | x
N#C/C(=C\c1ccc(Sc2ccccc2)o1)c1nc2ccccc2[nH]1 | n | n | n | 51 | n | n | 60 | 70
COc1ccccc1NS(=O)(=O)c1cc([N+](=O)[O-])ccc1N/N=C/c1sc(N2CCOCC2)nc1-c1ccccc1 | n | x | n | 96.6 | n | n | 110.8 | 110.5
COc1ccc(/C=C/C(=O)C2C(=O)C=C(C)OC2=O)cc1O (stereo unspecified) | n | n | n | 25 | n | n | n | 30
O=C1CC(=O)N(Cc2cccs2)C(=O)N1 | n | n | n | 62 | n | n | n | 23
Cc1nc2ccccc2c(=O)n1/N=C/c1c(O)ccc2ccccc12 | n | n | n | 39.2 | n | n | n | n
O=C(CCN1CCC(c2cccs2)=N1)c1cccs1 | n | n | n | 28 | x | n | n | n
COCCNc1ncnc2c1ncn2[C@H]1CN(Cc2ccc(-c3ccccc3)cc2)C[C@@H](CO)O1 | x | n | x | x | x | x | x | x
CN1C(=O)C(C)(C)c2cc(S(=O)(=O)N3CCC(C(=O)NCc4ccccc4Cl)CC3)ccc21 | n | n | n | n | n | n | x | x
Oc1ccc2ccccc2c1-c1sc(Nc2ccccc2)n[n+]1-c1ccc(F)cc1 | n | n | n | 29 | n | n | n | n
C=CCNC(=O)/C(C#N)=C\c1cc(Cl)c(O)c(OCC)c1 | n | n | n | 24.8 | n | n | 34.1 | 41.5
CC(C)c1ccc(NC(=O)CN2C(=O)NC3(CCCC3)C2=O)cc1 | n | n | n | n | n | n | x | x
CCN(CC)c1ccc2cc(C#N)c(=O)oc2c1 | n | n | n | 46.0 | n | n | 44.5 | 57.7
SMILES | GRIN3A LBD mod | Rpn11 block | ZTA DNA inh | TPT1 inh | dFosB act | EBNA-1 inhibitor | caTPT1 confirm | RNase T1 counter
COc1cccc(-n2c(SCC(=O)NCC3CCCO3)nc3c([nH]c4ccccc43)c2=O)c1 (stereo unspecified) | n | n | n | n | n | n | x | x
CCOc1ccc2nc(/N=C/c3nc(-c4ccc(Br)cc4)oc3O)sc2c1 | n | x | n | 50.2 | n | n | 57.7 | 67.6
Cn1cc(/C=C2\SC(=O)NC2=S)c2ccccc21 | n | n | n | n | n | n | x | x
COc1cc(/C=N/NC(=O)c2cccs2)ccc1O | n | n | n | n | n | n | x | x
O=C(O)c1ccc(NS(=O)(=O)/C=C/c2ccccc2)cc1O | n | n | n | 24 | n | n | n | n
COc1ccc(/C=C2\SC(=S)N(CCCCCC(=O)Nc3cc(C)on3)C2=O)cc1OC | n | n | n | n | n | n | x | x
Cc1ccc(/C=C/c2ccc(N(C)C)cc2)[n+](C)c1 | n | x | n | 36.3 | n | n | 45.8 | 55.8
Cc1ccccc1Cn1cc(NS(=O)(=O)c2cn(C)nc2C)cn1 | n | n | n | n | n | n | x | x
COc1cc(OC)cc(C(=O)Nc2nc3ccc(S(C)(=O)=O)cc3s2)c1 | n | n | n | n | n | n | x | x
Nc1nc(SCC(=O)Nc2ccc3c(c2)OCO3)n[nH]1 | n | n | n | 41 | n | n | n | n
CCc1ccccc1NC(=S)NCCSc1ccc(Cl)cc1 | n | n | n | + | n | n | n | n
Cc1ccsc1C(=O)N1CCC1(C)C(=O)NCc1cccnc1 (stereo unspecified) | x | n | x | x | x | x | x | x
CC(=O)c1cc(NC(=O)c2ccc(Cl)cc2)c(=O)oc1/C=C/N(C)C | n | x | n | 132 | n | n | 108 | 110
Cc1cc(NC(=O)c2ccc(C)c([N+](=O)[O-])c2)no1 | n | n | n | n | n | n | x | x
CCCN1CCN(C(=O)C2CCN(c3nnc(C)c4c(C)n(-c5ccc(C)cc5)nc34)CC2)CC1 | n | x | n | 28.4 | n | n | 35.7 | 47.5
COc1ccc(/C(C)=N/NC(=O)c2ccc(CSc3nncn3C)cc2)cc1 | n | n | n | n | n | n | x | x
COc1ccc(/C=c2\s/c(=C\C(=O)C(C)(C)C)[nH]c2=O)cc1O | n | n | n | n | n | n | x | x
O=c1oc2ccccc2c2c1ccc1ccccc12 | n | n | x | x | n | x | x | x
Cc1cccc(C)c1-n1c(C)nn(-c2ncc(C(F)(F)F)cc2Cl)c1=O | n | n | n | n | n | n | x | x
